# Efflux pump inh = blocks antifungal efflux pumps in multiplex yeast assay. S. cerevisiae Candida pump triplex, Nile Red efflux. inhibition, % at 10 µM. actives 0.44% (n = 330,000). AID 485275;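 active means plate passing quality check with inhibition over a set limit, or well fluorescence over plate mean plus 4 SD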;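 further: Nile Red retained in pooled yeast measured as flow cytometry median fluorescence; 0% = buffer negative control and 100% = Enniatin B positive control; higher means more Nile Red kept so more efflux inhibition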
# CIT2-GFP yeast = modulators of TOR pathway CIT2-GFP in S. cerevisiae; S. cerevisiae CIT2-GFP strain, flow cytometry, 3 h; 100 means same as DMSO wells; GFP response vs DMSO, % at 10 µM; actives 0.065% (n = 320,000);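 active means GFP response relative to DMSO above a set limit, near the screen mean plus 3 SD, cut at about 150% in these data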;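 further: ratio of well median GFP fluorescence to mean of DMSO wells on the plate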
# RPL19A-GFP yeast = modulators of TOR pathway RPL19A-GFP in S. cerevisiae; S. cerevisiae RPL19A-GFP strain, flow cytometry, 3 h; hits give low values; percent response vs DMSO, % at 10 µM; actives 0.3% (n = 330,000); AID 2025;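 active means percent response vs DMSO below 50%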;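 further: median channel GFP fluorescence of the barcoded RPL19A-GFP strain; ratio of sample median GFP to plate DMSO average so 100% = DMSO; lower means less RPL19A-GFP as with rapamycin TOR inhibition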
# LAP4 TOR yeast = modulators of TOR pathway LAP4-GFP in S. cerevisiae; S. cerevisiae LAP4-GFP multiplex, flow cytometry GFP, 3 h; median GFP as percent of DMSO wells; actives 0.34% (n = 320,000); GFP response vs DMSO, % at 10 µM;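 active means GFP response vs DMSO above a set limit, about the screen mean plus 3 SD, cut at about 150% in these data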
# MEP2-GFP yeast = alters MEP2-GFP fluorescence in TOR pathway yeast screen; S. cerevisiae MEP2-GFP strain, flow cytometry GFP, 3 h; 100% = DMSO control level; GFP response vs DMSO, % at 10 µM; actives 0.51% (n = 330,000); AID 2016;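 active means GFP response versus DMSO above a set limit, roughly screen mean plus 3 SD, cut at about 180% in these data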;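 further: median GFP fluorescence of the barcode-gated MEP2-GFP cells per well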
# AGP1-GFP MLPCN = modulators of TOR pathway AGP1-GFP in S. cerevisiae; AID 2066; GFP response vs DMSO, % at 10 µM; actives 0.02% (n = 320,000); S. cerevisiae AGP1-GFP multiplex flow cytometry, 3 h; GFP as percent of DMSO wells;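 active means GFP response relative to DMSO above a set limit, near screen average plus 3 SD, cut at about 150% in these data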;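 further: median GFP channel fluorescence of the gated AGP1 strain per well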
# LAP4-GFP pick2 = second confirmation of modulators of TOR reporter LAP4-GFP in yeast; shares compounds with LAP4 TOR yeast; S. cerevisiae LAP4-GFP strain, flow cytometry GFP, 3 h; GFP response vs DMSO, % at 10 µM; actives 20% (n = 590); AID 2621;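 active means GFP signal as percent of the solvent control above about 150%, meaning raised reporter expression, limit read from the data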;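 further: ratio of well median GFP fluorescence to plate DMSO mean so 100% = DMSO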
# MEP2-GFP pick2 = second confirmation of modulators of TOR reporter MEP2-GFP in yeast; actives 10% (n = 590); S. cerevisiae MEP2-GFP strain, flow cytometry GFP, 3 h; GFP response vs DMSO, % at 10 µM; AID 2622; shares compounds with LAP4 TOR yeast;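 active means GFP signal above 150% of the solvent control wells, that is a rise of more than half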;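 further: median channel GFP fluorescence of all gated yeast cells per well; ratio of median GFP to plate DMSO average so 100% = DMSO level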
# RPL19A GFP CP2 = yeast RPL19A-GFP TOR reporter modulation, second cherry pick | shares compounds with LAP4 TOR yeast | S. cerevisiae RPL19A-GFP strain, flow cytometry GFP, 3 h; hits give low values; 100% means same as DMSO wells | GFP response vs DMSO, % at 10 µM | actives 3% (n = 590);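 active means under 65% GFP response relative to DMSO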;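 further: median GFP channel fluorescence per well over the all cells gate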
# CIT2-GFP pick2 = yeast CIT2-GFP TOR reporter modulation, second cherry pick. shares compounds with LAP4 TOR yeast. S. cerevisiae CIT2-GFP strain, flow cytometry GFP, 3 h; DMSO control wells read 100%. GFP response vs DMSO, % at 10 µM. actives 8% (n = 590). AID 2624;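 active means GFP response vs DMSO above about 150%, limit read from the data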;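 further: median green fluorescence per well over all gated yeast cells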
# AGP1 GFP CP2 = reconfirmed modulator of AGP1-GFP TOR reporter in yeast. shares compounds with LAP4 TOR yeast. S. cerevisiae AGP1-GFP strain, flow cytometry GFP, 3 h. percent response vs DMSO, % at 10 µM. 590 tested, under 10 active. AID 2643;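 active means over 150 percent of DMSO response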;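 further: median GFP channel fluorescence over all cells without mother daughter split; sample median GFP divided by mean DMSO control so 100% equals DMSO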
# Yeast autofluor = counter-screen for compound autofluorescence in yeast s288c cells | 610 tested, under 10 active | fluorescence change (kMESF span) at 33 µM | AID 2757 | S. cerevisiae s288c, 520 nm autofluorescence, flow cytometry, 3 h; hits give high values; zero means same as solvent-only cells | shares compounds with LAP4 TOR yeast;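 active means fluorescence span over the dose series, or activity score, above about 33, limit read from the data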
# TORC1 bypass = wildtype yeast growth loss with TORC1 bypass cells unaffected | 120 tested, under 10 active | growth rating (0-3) at 30 µM | S. cerevisiae BY4741 spot growth rating, 48-72 h; hits give low values | shares compounds with LAP4 TOR yeast;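 active means growth rating at most 1 for wild type yeast while the TORC1 bypass strain still grows fully, rated 3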
# Numbers without * were called inactive; . = no result shown. Shown are actives, neighbours in structure and some others; about 1.3% of the full set was active somewhere.
SMILES,Efflux pump inh,CIT2-GFP yeast,RPL19A-GFP yeast,LAP4 TOR yeast,MEP2-GFP yeast,AGP1-GFP MLPCN,LAP4-GFP pick2,MEP2-GFP pick2,RPL19A GFP CP2,CIT2-GFP pick2,AGP1 GFP CP2,Yeast autofluor,others
Cc1cc(=O)oc2cc(OCC(=O)N3CCCC3)c(Cl)cc12,-0.1,91.5,91.8,100.1,90.8,92.5,.,.,.,.,.,.,
CCN(CC)C(=O)c1nc[nH]c1C(=O)N1CCc2ccccc2C1,-0.3,98.7,95.6,95.8,87.4,96.3,.,.,.,.,.,.,
CN1CCN(C(=O)/C(=C\c2cccs2)NC(=O)c2ccccc2)CC1,0.0,105.5,102.9,96.3,99.6,100.6,.,.,.,.,.,.,
COc1ccc(N2CCN(C(=O)c3ccccc3)CC2)c([N+](=O)[O-])c1,-0.2,61.2,70.4,189.3*,89.2,65.4,.,.,.,.,.,-0.3,
CCC(=O)Oc1oc(-c2ccccc2)nc1C=Nc1ccccc1OC,0.2,80.6,94.2,103.2,98.7,91.9,.,.,.,.,.,0,
CC(=O)Oc1ccc(/C=c2\sc3ncnn3c2=O)cc1,0.0,98.8,101.5,152.9*,91.3,84.9,.,.,.,.,.,0.5,
CCCSc1ccc([C@H]2N[C@@](C)(C(=O)OC)[C@H]3C(=O)N(C)C(=O)[C@@H]23)cc1OC,-0.1,95.5,98.1,109.3,97.3,87.5,.,.,.,.,.,.,
Cc1c(N2C(=O)/C(=C\c3ccccc3O)SC2=S)c(=O)n(-c2ccccc2)n1C,-0.1,107.9,95.3,169.8*,96.2,93.2,.,.,.,.,.,0.6,
S=c1[nH]nc(-c2ccco2)n1/N=C/c1ccc(Cl)cc1Cl,0.1,102.2,101.0,119.7,216.5*,98.7,102.2,99.6,99.3,98.7,94.0,.,
CCOc1ccc(NC2=C(Cl)C(=O)N(Cc3ccccc3)C2=O)cc1,0.1,89.3,93.7,99.2,97.3,95.0,.,.,.,.,.,0.2,
COc1ccccc1C(=O)Nc1ccnn1C1CCN(Cc2cnc(N(C)C)s2)CC1,-0.7,103.8,103.6,98.3,103.7,100.3,.,.,.,.,.,.,
COc1cc([N+](=O)[O-])cc(/C=N/NC(=O)CSc2nnc(-c3ccccc3)n2C)c1O,-0.2,105.4,100.1,95.5,97.8,106.5,.,.,.,.,.,.,
COc1ccc(C(C)=O)cc1COC(=O)c1cnc(Cl)c(Cl)c1,0.3,90.9,63.7,99.5,134.8,72.9,114.2,125.8,97.8,108.5,108.0,.,
O=C(NNC(=O)c1sccc1-n1cccc1)c1ccccc1,-0.2,110.5,97.9,96.2,98.3,97.2,.,.,.,.,.,.,
CC1=NN(c2ccccc2)C(=O)/C1=C\c1c(C)[nH]n(-c2ccccc2)c1=O,-0.1,97.7,96.1,91.8,99.4,97.5,103.2,103.1,99.5,102.9,99.3,.,
CCCOc1ccc(C(=O)NNC(=S)NC(=O)c2ccco2)cc1,-0.2,111.0,112.1,154.2*,109.9,112.5,.,.,.,.,.,1.11,
